From the supplement of paper PMC10849652
The full data set covers some 8,800 targets. This sample favours those with a hit. About 0.5% of all pairs of compound and target were hits.

Assays:
Assay in all cases: log2 fold change, soluble protein after heating vs DMSO (PISA); higher = thermal stabilisation; K562 lysate, 10 uM; active = over 0.2 and 3.5 SD of the protein, either way, in both replicates (recomputed)
erlotinib = compound: C#Cc1cccc(Nc2ncnc3cc(OCCOC)c(OCCOC)cc23)c1 [erlotinib]
Procedure, shortened: (§1)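 Log-two fold change in thermal stability relative to solvent controls is reported from duplicates. For each sample, crude K562 extract from dounce-homogenised pellets in PBS pH 7.4 with 1 mM MgCl2, at 1 mg/mL protein, was treated with 10 μM compound for 30 min. Aliquots heated for 3 min across 48°C-58°C were pooled, brought to 0.5% NP-40 at 4°C and cleared at 21,000xg for 90 min. The supernatant was quantified by TMTpro 16plex LC-MS/MS with channel sums equalised.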

[1] = compound: C/C(=N\NC(=O)C1=CC(=CC=C1)S(=O)(=O)N2CCOCC2)/C3=C(C=CC(=C3)Cl)O
Procedure, shortened: as §1

[2] = compound: C1=CC(=CC=C1C2=NC3=C(N2)C=C(C=C3)C(=O)N)OC4=CC=C(C=C4)Cl
Procedure, shortened: as §1

[3] = compound: C1=CC2=C(C=CC(=C2)/C=C\3/C(=O)NC(=NCC4=CC=CS4)S3)N=C1
Procedure, shortened: as §1

[4] = compound: C1=CC2=NC=CN=C2C=C1/C=C/3\C(=O)NC(=O)S3
Procedure, shortened: as §1

[5] = compound: C1=CC=C(C=C1)C2=NC(=C(N2)C3=CC=NC=C3)C4=CC(=C(C=C4)Cl)O
Procedure, shortened: as §1

[6] = compound: C1=CC=C2C(=C1)C3=NNC4=CC=CC(=C43)C2=O
Procedure, shortened: as §1

[7] = compound: C1CCN(C1)C(=O)NC2=CC=CC(=C2)NC3=NC=C(C(=N3)NCCC4=CN=CN4)Br
Procedure, shortened: as §1

[8] = compound: C1CN(CCC1(CC2=CC=C(C=C2)Cl)N)C3=NC=NC4=C3C=CN4
Procedure, shortened: as §1

IRAK-1-4 Inhibitor I = compound: C1COCCN1CCN2C3=CC=CC=C3N=C2NC(=O)C4=CC(=CC=C4)[N+](=O)[O-] [IRAK-1-4 Inhibitor I]
Procedure, shortened: as §1

Measured: log2 fold change

NCAPG (UniProt Q9BPX3)
inactive: erlotinib -0.008 | [1] -0.018 | [2] -0.004 | [3] -0.01 | [4] -0.007 | [5] 0.006 | [6] -0.026 | [7] 0.002 | [8] 0.013 | IRAK-1-4 Inhibitor I -0.011

PANK1 (UniProt Q8TE04)
inactive: erlotinib -0.003 | [1] -0.048 | [2] 0.033 | [3] 0.026 | [4] 0.098 | [5] 0.015 | [6] -0.069 | [7] -0.036 | [8] 0.054 | IRAK-1-4 Inhibitor I -0.061

NEXN (UniProt Q0ZGT2)
inactive: erlotinib 0.091 | [1] -0.011 | [2] -0.019 | [3] -0.067 | [4] -0.154 | [5] -0.144 | [6] -0.049 | [7] -0.255 | [8] 0.28 | IRAK-1-4 Inhibitor I -0.133

OGT (UniProt O15294)
inactive: erlotinib 0.021 | [1] 0.053 | [2] 0.01 | [3] -0.008 | [4] 0.008 | [5] 0.024 | [6] -0.021 | [7] -0.006 | [8] 0.02 | IRAK-1-4 Inhibitor I -0.017

PANK4 (UniProt Q9NVE7)
inactive: erlotinib 0.013 | [1] -0.012 | [2] 0.003 | [3] 0.051 | [4] 0.033 | [5] 0.003 | [6] -0.052 | [7] -0.002 | [8] 0.018 | IRAK-1-4 Inhibitor I 0.018

NQO1 (UniProt P15559)
Chain of UniProt P15559 (P15559 whole entry, looked up): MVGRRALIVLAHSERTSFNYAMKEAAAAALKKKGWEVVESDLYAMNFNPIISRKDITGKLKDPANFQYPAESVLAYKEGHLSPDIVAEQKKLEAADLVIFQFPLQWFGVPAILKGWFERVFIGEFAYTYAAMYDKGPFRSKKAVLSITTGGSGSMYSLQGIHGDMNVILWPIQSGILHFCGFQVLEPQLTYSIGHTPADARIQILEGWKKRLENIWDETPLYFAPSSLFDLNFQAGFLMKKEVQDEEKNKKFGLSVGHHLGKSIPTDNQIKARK
inactive: erlotinib -0.033 | [1] 0.081 | [2] 0.055 | [3] -0.08 | [4] -0.02 | [5] -0.022 | [6] -0.192 | [7] 0.005 | [8] 0.006 | IRAK-1-4 Inhibitor I -0.017

NFKBIE (UniProt O00221)
inactive: erlotinib 0.014 | [1] -0.009 | [2] -0.117 | [3] 0.059 | [4] -0.022 | [5] 0.059 | [6] -0.026 | [7] -0.078 | [8] 0.081 | IRAK-1-4 Inhibitor I 0.119

NCK1 (UniProt P16333)
inactive: erlotinib 0.02 | [1] 0.036 | [2] 0.04 | [3] -0.007 | [4] -0.01 | [5] -0.009 | [6] -0.072 | [7] -0.024 | [8] 0.049 | IRAK-1-4 Inhibitor I 0.002

OSBP2 (UniProt Q969R2)
inactive: erlotinib -0.019 | [1] -0.254 | [2] 0.08 | [3] 0.032 | [4] -0.039 | [5] -0.077 | [6] -0.075 | [7] 0.037 | [8] -0.01 | IRAK-1-4 Inhibitor I -0.061

NPM3 (UniProt O75607)
Chain of UniProt O75607 (O75607 whole entry, looked up): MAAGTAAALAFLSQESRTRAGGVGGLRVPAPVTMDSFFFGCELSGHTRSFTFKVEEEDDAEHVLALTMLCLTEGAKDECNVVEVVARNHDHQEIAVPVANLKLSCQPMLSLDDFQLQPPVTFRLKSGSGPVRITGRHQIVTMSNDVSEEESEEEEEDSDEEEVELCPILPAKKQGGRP
inactive: erlotinib 0.023 | [1] -0.047 | [2] 0.034 | [3] 0.019 | [4] -0.059 | [5] -0.013 | [6] 0.025 | [7] -0.004 | [8] 0.053 | IRAK-1-4 Inhibitor I -0.028

NFATC1 (UniProt O95644)
inactive: erlotinib -0.002 | [1] -0.431 | [2] 0.045 | [3] -0.04 | [4] -0.02 | [5] 0.065 | [6] 0.009 | [7] 0.044 | [8] 0.092 | IRAK-1-4 Inhibitor I 0.077

PAK1 (UniProt Q13153)
Chain of UniProt Q13153 (Q13153 whole entry, looked up): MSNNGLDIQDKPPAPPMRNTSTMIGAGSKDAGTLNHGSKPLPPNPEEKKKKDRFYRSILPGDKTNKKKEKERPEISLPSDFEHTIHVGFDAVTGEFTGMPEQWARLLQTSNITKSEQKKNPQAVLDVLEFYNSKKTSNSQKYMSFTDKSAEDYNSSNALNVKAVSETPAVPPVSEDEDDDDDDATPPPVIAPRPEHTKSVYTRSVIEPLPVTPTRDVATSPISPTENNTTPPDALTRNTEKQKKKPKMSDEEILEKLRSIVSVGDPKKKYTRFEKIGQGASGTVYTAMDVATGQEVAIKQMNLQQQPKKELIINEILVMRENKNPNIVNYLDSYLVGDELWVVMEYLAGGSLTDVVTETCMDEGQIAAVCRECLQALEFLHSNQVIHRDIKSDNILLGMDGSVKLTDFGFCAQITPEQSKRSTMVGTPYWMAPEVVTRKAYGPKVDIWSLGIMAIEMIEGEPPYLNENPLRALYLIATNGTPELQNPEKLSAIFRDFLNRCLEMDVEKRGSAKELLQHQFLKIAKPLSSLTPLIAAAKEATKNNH
inactive: erlotinib 0.043 | [1] 0.018 | [2] 0.01 | [3] -0.017 | [4] 0.01 | [5] -0.014 | [6] 0.018 | [7] 0.028 | [8] 0.041 | IRAK-1-4 Inhibitor I -0.007

NUF2 (UniProt Q9BZD4)
Chain of UniProt Q9BZD4 (Q9BZD4 whole entry, looked up): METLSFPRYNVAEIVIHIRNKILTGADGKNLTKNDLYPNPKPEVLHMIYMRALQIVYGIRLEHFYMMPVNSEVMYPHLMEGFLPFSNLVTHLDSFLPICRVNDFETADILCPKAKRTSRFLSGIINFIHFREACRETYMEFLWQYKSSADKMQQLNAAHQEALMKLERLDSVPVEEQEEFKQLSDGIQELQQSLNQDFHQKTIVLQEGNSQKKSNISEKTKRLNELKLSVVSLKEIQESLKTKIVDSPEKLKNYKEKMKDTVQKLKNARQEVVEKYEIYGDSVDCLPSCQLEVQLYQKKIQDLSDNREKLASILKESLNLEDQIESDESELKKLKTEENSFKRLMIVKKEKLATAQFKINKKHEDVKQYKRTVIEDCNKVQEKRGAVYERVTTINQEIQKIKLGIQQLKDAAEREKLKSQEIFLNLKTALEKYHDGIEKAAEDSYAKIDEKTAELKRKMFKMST
inactive: erlotinib 0.009 | [1] 0.006 | [2] -0.012 | [3] 0.03 | [4] -0.002 | [5] -0.047 | [6] -0.047 | [7] -0.039 | [8] -0.004 | IRAK-1-4 Inhibitor I -0.039

NMT1 (UniProt P30419)
inactive: erlotinib -0.027 | [1] -0.147 | [2] 0.15 | [3] 0.019 | [4] -0.021 | [5] -0.024 | [6] 0.062 | [7] -0.012 | [8] -0.165 | IRAK-1-4 Inhibitor I -0.027

MRPS31 (UniProt Q92665)
inactive: erlotinib -0.015 | [1] -0.042 | [2] 0.056 | [3] 0.042 | [4] -0.021 | [5] -0.028 | [6] -0.048 | [7] -0.022 | [8] 0.02 | IRAK-1-4 Inhibitor I 0.005

NIFK (UniProt Q9BYG3)
Chain of UniProt Q9BYG3 (Q9BYG3 whole entry, looked up): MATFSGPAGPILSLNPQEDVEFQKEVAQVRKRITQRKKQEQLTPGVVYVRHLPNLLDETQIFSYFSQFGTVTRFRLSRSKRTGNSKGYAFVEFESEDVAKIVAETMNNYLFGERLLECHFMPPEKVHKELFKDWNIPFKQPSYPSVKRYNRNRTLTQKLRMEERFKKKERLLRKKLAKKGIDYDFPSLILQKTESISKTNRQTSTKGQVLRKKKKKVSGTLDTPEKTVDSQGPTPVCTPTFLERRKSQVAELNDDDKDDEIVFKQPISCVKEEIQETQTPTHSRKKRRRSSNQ
inactive: erlotinib 0 | [1] -0.05 | [2] -0.01 | [3] -0.009 | [4] 0.032 | [5] 0.038 | [6] 0.01 | [7] -0.02 | [8] -0.005 | IRAK-1-4 Inhibitor I -0.042

NUCB2 (UniProt P80303)
Chain of UniProt P80303 (P80303 whole entry, looked up): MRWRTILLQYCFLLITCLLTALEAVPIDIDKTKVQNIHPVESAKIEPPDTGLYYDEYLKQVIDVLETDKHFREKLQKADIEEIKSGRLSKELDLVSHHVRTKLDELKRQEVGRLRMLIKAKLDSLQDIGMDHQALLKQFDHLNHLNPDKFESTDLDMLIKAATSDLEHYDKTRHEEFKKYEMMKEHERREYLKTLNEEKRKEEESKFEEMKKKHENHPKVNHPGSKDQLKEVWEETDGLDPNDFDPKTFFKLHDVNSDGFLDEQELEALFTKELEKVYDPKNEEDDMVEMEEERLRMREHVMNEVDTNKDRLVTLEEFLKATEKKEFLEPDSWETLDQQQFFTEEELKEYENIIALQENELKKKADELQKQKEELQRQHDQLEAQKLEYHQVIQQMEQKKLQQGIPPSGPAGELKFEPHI
inactive: erlotinib -0.003 | [1] 0.018 | [2] 0.014 | [3] -0.018 | [4] 0.011 | [5] -0.015 | [6] -0.017 | [7] 0.003 | [8] 0.003 | IRAK-1-4 Inhibitor I 0.007

NFATC2 (UniProt Q13469)
inactive: erlotinib 0.002 | [1] 0.067 | [2] 0.014 | [3] 0.032 | [4] -0.016 | [5] 0.002 | [6] -0.144 | [7] -0.018 | [8] -0.049 | IRAK-1-4 Inhibitor I 0.033

NAP1L5 (UniProt Q96NT1)
inactive: erlotinib -0.003 | [1] -0.023 | [2] 0.017 | [3] -0.014 | [4] -0.014 | [5] 0.084 | [6] -0.116 | [7] -0.057 | [8] 0 | IRAK-1-4 Inhibitor I -0.059

MTHFD1, A0A384N5Y3
inactive: erlotinib 0.024 | [1] 0.041 | [2] -0.004 | [3] 0.04 | [4] 0.029 | [5] 0.02 | [6] -0.039 | [7] 0.021 | [8] 0.015 | IRAK-1-4 Inhibitor I 0.002

MTHFD1L (UniProt B7ZM99)
inactive: erlotinib 0.026 | [1] -0.001 | [2] 0 | [3] -0.007 | [4] 0.033 | [5] -0.006 | [6] -0.057 | [7] -0.004 | [8] 0.002 | IRAK-1-4 Inhibitor I -0.013

MSI2 (UniProt Q96DH6)
Chain of UniProt Q96DH6 (Q96DH6 whole entry, looked up): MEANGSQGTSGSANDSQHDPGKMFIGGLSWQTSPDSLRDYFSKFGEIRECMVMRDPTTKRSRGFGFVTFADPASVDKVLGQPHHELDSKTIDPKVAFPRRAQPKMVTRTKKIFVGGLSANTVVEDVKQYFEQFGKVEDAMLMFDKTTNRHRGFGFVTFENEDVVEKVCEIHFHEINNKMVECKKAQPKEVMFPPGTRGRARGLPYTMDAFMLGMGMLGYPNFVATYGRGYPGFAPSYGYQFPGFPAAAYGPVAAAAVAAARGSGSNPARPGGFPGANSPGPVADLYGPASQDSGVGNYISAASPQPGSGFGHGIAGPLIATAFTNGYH
inactive: erlotinib -0.04 | [1] -0.277 | [2] 0.035 | [3] -0.047 | [4] 0.084 | [5] -0.034 | [6] -0.011 | [7] 0.03 | [8] 0.027 | IRAK-1-4 Inhibitor I 0.057

NFIC (UniProt P08651)
Chain of UniProt P08651 (P08651 whole entry, looked up): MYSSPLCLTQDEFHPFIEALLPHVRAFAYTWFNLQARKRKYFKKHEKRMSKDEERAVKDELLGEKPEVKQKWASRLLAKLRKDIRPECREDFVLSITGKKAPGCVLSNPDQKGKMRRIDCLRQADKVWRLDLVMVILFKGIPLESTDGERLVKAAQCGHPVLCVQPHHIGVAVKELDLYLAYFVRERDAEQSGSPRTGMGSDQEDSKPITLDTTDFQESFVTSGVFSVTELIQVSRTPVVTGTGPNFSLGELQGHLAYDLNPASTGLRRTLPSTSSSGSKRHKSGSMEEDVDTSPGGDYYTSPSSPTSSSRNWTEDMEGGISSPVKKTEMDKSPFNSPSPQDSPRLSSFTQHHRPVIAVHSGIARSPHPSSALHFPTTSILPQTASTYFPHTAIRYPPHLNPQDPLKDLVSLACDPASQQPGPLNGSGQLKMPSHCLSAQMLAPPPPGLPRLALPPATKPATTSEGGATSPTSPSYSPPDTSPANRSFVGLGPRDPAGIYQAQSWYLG
inactive: erlotinib 0.014 | [1] 0.063 | [2] -0.044 | [3] 0.025 | [4] 0.001 | [5] -0.084 | [6] -0.082 | [7] -0.016 | [8] -0.032 | IRAK-1-4 Inhibitor I 0.052

MTCH2 (UniProt Q9Y6C9)
inactive: erlotinib 0.004 | [1] 0.051 | [2] -0.081 | [3] -0.032 | [4] -0.06 | [5] -0.004 | [6] -0.031 | [7] -0.033 | [8] -0.011 | IRAK-1-4 Inhibitor I 0.027

NSUN2 (UniProt Q08J23)
Chain of UniProt Q08J23 (Q08J23 whole entry, looked up): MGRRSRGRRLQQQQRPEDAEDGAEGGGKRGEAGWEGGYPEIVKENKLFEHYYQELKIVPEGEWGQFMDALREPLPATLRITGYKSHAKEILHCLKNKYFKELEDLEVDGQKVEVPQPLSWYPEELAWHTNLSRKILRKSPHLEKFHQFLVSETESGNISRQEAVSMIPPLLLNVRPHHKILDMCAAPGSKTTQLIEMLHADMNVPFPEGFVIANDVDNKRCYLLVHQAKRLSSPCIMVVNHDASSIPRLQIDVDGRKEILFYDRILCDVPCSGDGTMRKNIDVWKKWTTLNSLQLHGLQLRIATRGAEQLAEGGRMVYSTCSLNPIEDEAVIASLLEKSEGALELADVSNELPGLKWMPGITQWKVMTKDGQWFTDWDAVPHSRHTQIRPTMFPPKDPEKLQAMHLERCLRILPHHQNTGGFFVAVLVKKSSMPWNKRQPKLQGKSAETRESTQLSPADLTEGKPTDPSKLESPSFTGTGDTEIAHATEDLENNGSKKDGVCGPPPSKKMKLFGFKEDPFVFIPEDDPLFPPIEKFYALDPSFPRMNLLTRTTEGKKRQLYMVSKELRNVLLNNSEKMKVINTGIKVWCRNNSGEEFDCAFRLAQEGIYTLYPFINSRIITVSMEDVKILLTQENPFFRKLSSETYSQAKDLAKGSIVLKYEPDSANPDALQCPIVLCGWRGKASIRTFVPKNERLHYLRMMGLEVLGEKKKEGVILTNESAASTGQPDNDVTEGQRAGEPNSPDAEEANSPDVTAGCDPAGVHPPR
inactive: erlotinib 0.004 | [1] 0.04 | [2] -0.018 | [3] 0.006 | [4] 0.004 | [5] -0.006 | [6] -0.016 | [7] 0.033 | [8] -0.018 | IRAK-1-4 Inhibitor I -0.002

NR2C2 isoform 2 (UniProt P49116)
inactive: erlotinib 0.006 | [1] 0.135 | [2] -0.014 | [3] 0.134 | [4] -0.012 | [5] 0.064 | [6] -0.035 | [7] 0.061 | [8] -0.041 | IRAK-1-4 Inhibitor I -0.019

OSBPL3 isoform 2 (UniProt Q9H4L5)
Chain of UniProt Q9H4L5 (Q9H4L5 whole entry, looked up): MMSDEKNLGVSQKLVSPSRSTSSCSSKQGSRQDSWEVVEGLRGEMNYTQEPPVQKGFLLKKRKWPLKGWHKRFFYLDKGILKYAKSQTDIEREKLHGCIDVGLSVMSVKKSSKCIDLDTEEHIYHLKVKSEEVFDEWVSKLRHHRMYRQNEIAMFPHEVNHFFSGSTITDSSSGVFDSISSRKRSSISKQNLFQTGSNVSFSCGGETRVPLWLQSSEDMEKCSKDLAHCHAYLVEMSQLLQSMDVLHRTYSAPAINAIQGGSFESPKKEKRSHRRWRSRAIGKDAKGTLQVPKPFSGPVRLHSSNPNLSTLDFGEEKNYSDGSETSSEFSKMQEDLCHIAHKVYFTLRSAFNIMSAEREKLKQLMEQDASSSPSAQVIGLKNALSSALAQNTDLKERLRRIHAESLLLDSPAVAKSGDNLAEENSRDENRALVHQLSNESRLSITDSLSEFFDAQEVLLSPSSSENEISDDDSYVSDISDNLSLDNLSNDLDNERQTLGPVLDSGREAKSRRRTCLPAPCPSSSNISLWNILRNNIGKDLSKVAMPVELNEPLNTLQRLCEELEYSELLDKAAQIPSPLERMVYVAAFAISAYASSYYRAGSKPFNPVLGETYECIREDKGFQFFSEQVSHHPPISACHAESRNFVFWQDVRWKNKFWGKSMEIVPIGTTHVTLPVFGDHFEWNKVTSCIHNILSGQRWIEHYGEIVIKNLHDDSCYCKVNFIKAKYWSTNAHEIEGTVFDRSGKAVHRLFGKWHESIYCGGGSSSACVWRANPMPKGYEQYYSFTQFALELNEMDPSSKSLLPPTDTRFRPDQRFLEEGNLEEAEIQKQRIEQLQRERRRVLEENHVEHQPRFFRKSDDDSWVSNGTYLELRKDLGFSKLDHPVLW
inactive: erlotinib 0.292 | [1] 0.206 | [2] 0.038 | [3] 0.079 | [4] -0.04 | [5] 0.189 | [6] 0.135 | [7] -0.001 | [8] -0.018 | IRAK-1-4 Inhibitor I -0.183

MRPS12 (UniProt O15235)
inactive: erlotinib -0.015 | [1] -0.058 | [2] 0 | [3] -0.044 | [4] -0.016 | [5] 0.019 | [6] -0.251 | [7] -0.004 | [8] -0.127 | IRAK-1-4 Inhibitor I 0.043

NTPCR (UniProt Q9BSD7)
Chain of UniProt Q9BSD7 (Q9BSD7 whole entry, looked up): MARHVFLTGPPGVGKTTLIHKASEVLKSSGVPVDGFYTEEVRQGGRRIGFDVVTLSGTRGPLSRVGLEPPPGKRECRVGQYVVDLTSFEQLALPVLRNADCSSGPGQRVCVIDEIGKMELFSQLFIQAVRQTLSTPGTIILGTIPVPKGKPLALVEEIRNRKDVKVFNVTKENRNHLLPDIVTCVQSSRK
inactive: erlotinib 0.015 | [1] -0.263 | [2] -0.007 | [3] 0.065 | [4] 0.031 | [5] 0.018 | [6] -0.045 | [7] 0.025 | [8] 0.046 | IRAK-1-4 Inhibitor I -0.011
